Assay outcomes from PubChem BioAssay.
CYP2C9 act – increases human cytochrome P450 2C9 activity. activation factor at 5 µM. 1.4% of 96,000 active. P11712. recombinant CYP2C9, luciferin-H conversion, luminescence; hits give high values; factor 1 = untreated enzyme, 0 = blocked. AID 1024;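 active means activation factor of 2 or more for CYP2C9 at a 5 µM dose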
Target sequence (P11712 whole entry, looked up): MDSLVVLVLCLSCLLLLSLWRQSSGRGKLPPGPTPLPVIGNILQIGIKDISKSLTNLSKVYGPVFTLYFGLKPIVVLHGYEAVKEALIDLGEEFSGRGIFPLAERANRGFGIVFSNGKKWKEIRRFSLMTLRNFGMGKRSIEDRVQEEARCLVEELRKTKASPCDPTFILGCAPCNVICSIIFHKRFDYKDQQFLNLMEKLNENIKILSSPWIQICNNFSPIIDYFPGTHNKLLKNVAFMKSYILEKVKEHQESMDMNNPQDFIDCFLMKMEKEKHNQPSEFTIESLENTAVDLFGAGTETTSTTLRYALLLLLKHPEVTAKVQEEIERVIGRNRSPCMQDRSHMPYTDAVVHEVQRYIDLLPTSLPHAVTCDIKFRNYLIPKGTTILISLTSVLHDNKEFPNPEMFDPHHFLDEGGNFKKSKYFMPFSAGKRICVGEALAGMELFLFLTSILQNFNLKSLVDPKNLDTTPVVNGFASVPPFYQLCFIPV
CYP2C9 inhib – inhibitors of human CYP2C9; inhibition, % at 5 µM; CYP2C9 Supersomes, luciferin-H conversion, luminescence; P11712; 20% of 96,000 active;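 active means blocking of liver enzyme CYP2C9 beyond about 50% at 5 µM, limit read from the data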
CYP2C19 inh – inhibitors of human CYP2C19. P33261. CYP2C19 Supersomes, luciferin-H EGE luminescence, 30 min. inhibition, % at 5 µM. 21% of 96,000 active. AID 778;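 active means CYP2C19 inhibition above a set limit at 5 µM in the primary screen, cut at about 50% in these data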
Cav32 inh – human Cav3.2 channel inhibition, primary screen; O95180; Cav3.2-expressing cells, Fluo-4 calcium fluorescence FDSS; hits give low values; B-score at 10 µM; 4% of 100,000 active;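 active means single-dose well whose peak fluorescence ratio is a statistical outlier from its plate by either plate-standardised score or position-corrected B-score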
CYP2C19 act – activators of human cytochrome P450 2C19 | P33261 | recombinant CYP2C19, luciferin-H EGE luminescence; hits give high values; 0 = fully inhibited enzyme, 1 = untreated enzyme | activation factor at 5 µM | 96,000 tested, under 10 active | AID 1025;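 active means activation factor of at least 2 at 5 µM in the primary screen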
Hits are given with their value. Rows were chosen to be rich in hits. Some 27% of all compounds tested hit in one or more screens of this group.

Results for CCC(C)(C(=O)NC1CCCC1)N(C(=O)c1cnccn1)c1c(C)n(C)n(-c2ccccc2)c1=O (stereo not given) ?
CYP2C9 act: inactive; CYP2C9 inhib: inactive; CYP2C19 inh: inactive; CYP2C19 act: inactive

How did O=C(N/N=C/c1ccncc1)/C(=C/c1ccccc1)NC(=O)c1ccccc1 do in these assays?
CYP2C9 act: inactive; CYP2C9 inhib: 79; CYP2C19 inh: 51; Cav32 inh: inactive; CYP2C19 act: inactive

Results for O=C(NC(C(=O)c1ccccc1)N1CCOCC1)c1cccs1 (stereo not given) ?
CYP2C9 act: inactive; CYP2C9 inhib: 96; CYP2C19 inh: 94; CYP2C19 act: inactive

How did CCCCNC(=O)C1CCN(C(=O)Nc2ccc(C)cc2)CC1 do in these assays?
Cav32 inh: inactive

Results for O=C(/C=C/c1ccccc1)c1ccccn1 ?
CYP2C9 act: inactive; CYP2C9 inhib: inactive; CYP2C19 inh: 51; Cav32 inh: inactive; CYP2C19 act: inactive

What do the screens show for `CC(C)(C)OC(=O)N[C@@H](Cc1ccccc1)C(=O)N1CCC(C(=O)O)CC1`?
CYP2C9 act: inactive; CYP2C9 inhib: inactive; CYP2C19 inh: inactive; Cav32 inh: inactive; CYP2C19 act: inactive

How did C=CCn1c(SCc2csc(C)n2)nc2sc3c(c2c1=O)CCCCC3 do in these assays?
CYP2C9 act: inactive; CYP2C9 inhib: 88; CYP2C19 inh: inactive; Cav32 inh: inactive; CYP2C19 act: inactive

How did CC(=O)NCc1ccc(C(=O)CSc2nnc(-c3ccncc3)n2Cc2ccccc2)o1 do in these assays?
Cav32 inh: inactive

What do the screens show for `Cc1cc(=O)oc2cc(OCC3CC(c4ccc(Cl)cc4)=NO3)ccc12` (stereo not given)?
CYP2C9 act: inactive; CYP2C9 inhib: inactive; CYP2C19 inh: 51.2; Cav32 inh: inactive; CYP2C19 act: inactive

How did NC(=O)C1CCN(CCC(=O)Nc2ccc3c(c2)CCC3)CC1 do in these assays?
Cav32 inh: inactive

How did Cc1cccc(N2CCN(C(=O)C(C)C)CC2)c1C do in these assays?
CYP2C9 act: inactive; CYP2C9 inhib: inactive; CYP2C19 inh: inactive; Cav32 inh: inactive; CYP2C19 act: inactive

Results for COCCCNC(=O)c1ccc2nc3ccccc3c(=O)n2c1 ?
CYP2C9 act: inactive; CYP2C9 inhib: inactive; CYP2C19 inh: inactive; Cav32 inh: inactive; CYP2C19 act: inactive

How did Cc1ccc(-c2noc(CN3C(C)CCCC3C)n2)cc1 (stereo not given) do in these assays?
CYP2C9 act: inactive; CYP2C9 inhib: inactive; CYP2C19 inh: 51; Cav32 inh: inactive; CYP2C19 act: inactive

What do the screens show for `CCc1ccc(N(CC(=O)Nc2ccc(OC)cc2OC)S(C)(=O)=O)cc1`?
CYP2C9 act: inactive; CYP2C9 inhib: 97; CYP2C19 inh: 88; Cav32 inh: inactive; CYP2C19 act: inactive

How did NC(=O)NC(c1ccccc1)c1ccccc1 do in these assays?
CYP2C9 act: inactive; CYP2C9 inhib: inactive; CYP2C19 inh: 80.0; Cav32 inh: inactive; CYP2C19 act: inactive

How did CC(=O)Nc1ccc(SC[C@H](c2ccccc2)N2CCN(CCc3ccccc3)CCC2=O)cc1 do in these assays?
Cav32 inh: inactive

What do the screens show for `c1ccc(-n2nnnc2Oc2cccc3cccnc23)cc1`?
CYP2C9 act: 2.7; CYP2C9 inhib: inactive; CYP2C19 inh: 90; Cav32 inh: inactive; CYP2C19 act: inactive

Results for COc1cc(/C=N/N(C)c2ccccc2)cc(Cl)c1O ?
CYP2C9 act: inactive; CYP2C9 inhib: 58; CYP2C19 inh: 52; Cav32 inh: inactive; CYP2C19 act: inactive

Results for CC(SCc1ccccc1)C(=O)N/N=C/c1ccc2c(c1)OCO2 (stereo not given) ?
CYP2C9 act: inactive; CYP2C9 inhib: 92; CYP2C19 inh: 80; Cav32 inh: -6.1; CYP2C19 act: inactive

Results for CCn1ncc(Br)c1C(=O)N(C)C12CC3CC(CC(C3)C1)C2 ?
CYP2C9 act: inactive; CYP2C9 inhib: inactive; CYP2C19 inh: inactive; Cav32 inh: -5.1; CYP2C19 act: inactive

Results for COCCN(C(=O)CCC(=O)Nc1cccnc1)C(C(=O)NC1CCCCC1)c1ccccc1 (stereo not given) ?
CYP2C9 act: inactive; CYP2C9 inhib: inactive; CYP2C19 inh: inactive; Cav32 inh: inactive; CYP2C19 act: inactive

How did Cc1nn(-c2ccccc2)c2[nH]c(=O)c(CNc3ccc4c(c3)OCCO4)cc12 do in these assays?
CYP2C9 act: inactive; CYP2C9 inhib: 61; CYP2C19 inh: inactive; Cav32 inh: inactive; CYP2C19 act: inactive

How did Cc1cc(NC(=O)c2cncc(Br)c2)no1 do in these assays?
CYP2C9 act: inactive; CYP2C9 inhib: inactive; CYP2C19 inh: inactive; Cav32 inh: inactive; CYP2C19 act: inactive

Results for CC(=O)N1CCc2cc(S(=O)(=O)CCC(=O)N3CCN(C(=O)c4ccco4)CC3)ccc21 ?
Cav32 inh: inactive

What do the screens show for `Cc1ccc(-c2cc(C)nc3nc(N)nn23)cc1`?
CYP2C9 act: inactive; CYP2C9 inhib: inactive; CYP2C19 inh: inactive; Cav32 inh: inactive; CYP2C19 act: inactive

How did O=C1C2C3c4ccccc4C(c4ccccc43)[C@@H]2c2nc3ccccc3n21 (stereo not given in full) do in these assays?
CYP2C9 act: inactive; CYP2C9 inhib: inactive; CYP2C19 inh: inactive; CYP2C19 act: inactive

How did COc1cccc(C(=O)NC2CCN(C(=O)N3c4ccccc4Sc4ccccc43)CC2)c1 do in these assays?
CYP2C9 act: inactive; CYP2C9 inhib: inactive; CYP2C19 inh: inactive; Cav32 inh: -3.9; CYP2C19 act: inactive

Results for COc1cccc(N2C(=O)CC(N3CCC(c4nc5ccccc5[nH]4)CC3)C2=O)c1 (stereo not given) ?
CYP2C9 act: inactive; CYP2C9 inhib: inactive; CYP2C19 inh: inactive; Cav32 inh: inactive; CYP2C19 act: inactive

How did CC(C)C[C@H](NC(=O)Nc1ccccc1F)C(=O)O do in these assays?
CYP2C9 act: inactive; CYP2C9 inhib: inactive; CYP2C19 inh: inactive; Cav32 inh: inactive; CYP2C19 act: inactive

How did O=C(Nc1ccccc1C(=O)N1CCOCC1)c1cccc(S(=O)(=O)N2CCCC2)c1 do in these assays?
CYP2C9 act: inactive; CYP2C9 inhib: inactive; CYP2C19 inh: inactive; Cav32 inh: inactive; CYP2C19 act: inactive

What do the screens show for `O=c1cc(NCc2ccco2)[nH]c(=O)n1-c1ccc(Br)cc1`?
Cav32 inh: inactive

How did OCCSc1nc2ccccc2n1CCOc1ccccc1 do in these assays?
CYP2C9 act: inactive; CYP2C9 inhib: 78; CYP2C19 inh: 91; Cav32 inh: inactive; CYP2C19 act: inactive

Results for Cc1ccc(C(=O)CSc2nccn2-c2ccccc2)cc1 ?
CYP2C9 act: inactive; CYP2C9 inhib: inactive; CYP2C19 inh: 56; Cav32 inh: inactive; CYP2C19 act: inactive
